PubChem BioAssay AID652104 (National Center for Advancing Translational Sciences (NCATS), 2013)
About 7,200 (1.8%) of roughly 410,000 compounds were called active. About 7% were inconclusive and are not listed. Calls come from the whole dose curve; as a rule, active = well fitted activation curve with a large enough effect; inconclusive = small, poorly fitted or top-dose-only effect, or another doubt; inactive = no such curve, though single readings can be large or run the other way. Only a selection was taken, and actives are over-represented in it overall.

Experiment: qHTS of TDP-43 Inhibitors; note: nearly all actives have a fitted effect of over 50% in size; for Growth rescue (activation): % of control where 0% means no effect
Conditions: TDP-43 expressing yeast growth rescue, BacTiter-Glo, 24 h; series mostly up to 46.1 µM
Summary of the method: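 Luminescence from BacTiter-Glo reports growth of TDP-43-expressing yeast after 24 hr at 30 deg C with compound. Cells were raffinose-pregrown to mid-log, then seeded in galactose medium at OD600=0.02.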
Potency is the fitted concentration of half-maximal effect.

Potency, active:
CC(C)c1cccc(C(C)C)c1Nc1cn[nH]c1 3.98 µM
CCc1cc2c(N3CCN(c4nnc(CC)s4)CC3)ncnc2s1 17.8 µM
CCOc1cc(/C=N/O)cc(Br)c1OC 11.2 µM
COc1ccc(Nc2cc(Cl)ccc2C(=O)O)cn1 10 µM
COc1ccc(CCNC(=O)c2nn(C)c3c2CSc2ccccc2-3)cc1OC 11.2 µM
Cc1cc(C=O)c(C)n1-c1ccc(NC2CCCCC2)c([N+](=O)[O-])c1 35.5 µM
Oc1ccc(-n2nnnc2SCc2c(F)cccc2Cl)cc1 15.8 µM
O=C(CNC(=O)OCc1ccccc1)Oc1cc2oc(=O)cc(-c3ccccc3)c2cc1Cl 7.08 µM
O=C(c1ccccc1)c1ccc(OC(=O)N2CCCC2)cc1 11.2 µM
COc1ccc(CCNc2cc(C)nc3c(-c4ccc(Cl)cc4)c(C)nn23)cc1OC 20 µM
Cc1ccc(Cl)cc1N(C)C(=O)C1CCCN(c2ncnc3onc(-c4ccc(F)cc4)c23)C1 (stereo not drawn) 35.5 µM
Cc1cccc(OCCSc2nc3ccccc3n2CC(=O)N2CCCCC2)c1C 35.5 µM
COc1ccc(Nc2ncc3c(n2)CCN(C(=O)OC(C)(C)C)C3)cc1 14.1 µM
CC(C)c1ccc(CC(=O)N2CCC2(C)C(=O)NS(=O)(=O)c2ccc(C(C)(C)C)cc2)cc1 (stereo not drawn) 22.4 µM
COc1ccc(C(=O)NC2CCCc3c2cnn3-c2cccc(C)c2C)c(OC)n1 (stereo not drawn) 15.8 µM
O=S(=O)(NCC1OCCc2ccccc21)c1ccccc1 (stereo not drawn) 10 µM
COc1ccccc1-c1nnc(NC(=O)c2ccc3ncsc3c2)o1 11.2 µM
CC(=O)c1nc2ccccc2n1Cc1ccccc1 11.2 µM
Cc1cc2ccccc2n1CCNC(=O)COc1ccc2ccccc2c1 35.5 µM
CC(=O)OC1=C(C(C)=O)N(Cc2ccccc2)S(=O)(=O)c2ccccc21 35.5 µM

Potency, inactive:
CCCC(=O)Nc1ccccc1N1CCN(C(=O)c2ccccc2)CC1
CCCCN(CC)CCCNC(=O)c1nn(C)c2c1CSc1ccccc1-2
COc1cc2nc(NCC(C)c3ccccc3)n3nc(-c4ccccc4)nc3c2cc1OC (stereo not drawn)
FC(F)(F)c1cc(Nc2nc3ccccc3c3nncn23)ccc1Cl
COc1ccc(-n2ccn(CC(=O)Nc3ccc(C)c(C)c3)c(=O)c2=O)cc1OC
CCCCOc1ccc(NC(=O)c2cc3c(n(-c4ccc(Cl)cc4)c2=O)CCCC3=O)cc1
Cc1ccc(S(=O)(=O)n2nc(-c3ccc(Cl)cc3)nc2NCc2ccccc2)cc1
Nc1c(C(=O)O)cnn1-c1ccccc1
COc1ccc(CNC(=O)CSc2nc3ccccc3nc2Cc2ccccc2)cc1
CCc1ccccc1NC(=O)c1cnn(-c2ccc(F)cc2)c1C1CCNCC1
COc1ccc(/C=C/c2nc(C#N)c(NCc3ccc(F)cc3)o2)cc1OC
Cc1cccc(Cn2c(CN3CCC(C(=O)NCc4ccccc4Cl)CC3)cc3ccccc32)c1
COc1ccc(CCN2C(=O)c3oc4cc(C)cc(C)c4c(=O)c3C2c2ccccc2F)cc1OC (stereo not drawn)
Cc1cc(C)c(-c2n[nH]c3c2C(c2ccccc2F)N(CCO)C3=O)c(O)c1 (stereo not drawn)
Cc1cccc(OCCCC(=O)Nc2sc3c(c2C(N)=O)CCC(C)C3)c1 (stereo not drawn)
CCc1ccccc1NS(=O)(=O)c1ccc2nc(-c3ccccc3)[nH]c2c1
Cc1ccc(Nc2nc3ccccc3nc2-n2nc(C)cc2C)c(Cl)c1
NS(=O)(=O)c1ccc(NC(=O)C(=O)Nc2ccc3nc4n(c(=O)c3c2)CCCCC4)cc1
CC1CCN(Cc2nc(-c3ccc(Cl)cc3)no2)CC1
Cc1ccc2c(c1)N(C(=O)CCC(=O)N1CCc3ccccc3C1)CCO2
Cc1ccc(Cl)cc1NC(=O)NC1COc2ccccc2C1 (stereo not drawn)
COC(=O)c1ccc(CSc2nncn2N)cc1
O=S(=O)(Cc1ccc(Cl)cc1Cl)c1ccc(Cl)cc1
O=C(CSc1nc2ccccc2o1)N1CCN(c2ccc(Cl)cc2)CC1
COc1ccccc1CNC(=O)CCCn1c(=O)c2ccccc2n(CC(=O)Nc2ccc(C)cc2Cl)c1=O
Cc1cc(C)cc(NC(c2nnc(-c3cccc(F)c3)o2)c2ccc(F)cc2Cl)c1 (stereo not drawn)
CCCN(CCC)CCNC(=O)Cn1cnc2sc(C)c(S(=O)(=O)N3CCC(C)CC3)c2c1=O
CCCn1c2ccccc2c2cnn(CC(=O)NCC3CCN(Cc4ccc(C)cc4)CC3)c(=O)c21
CCc1ccc(C(=O)NNC(=O)C2CCN(c3ncnc4sc(C)c(C)c34)CC2)cc1
CNC(=O)c1nnc(Cc2ccc(Cl)cc2)o1
Cc1ccc(NC(=O)C2CC(c3ccc(F)cc3)=NO2)cc1 (stereo not drawn)
Cc1nnc(C)n1-c1ccc(C(=O)Nc2cccc(Br)c2)cc1
NC(=O)C1CCN(C(=O)c2ccc(F)c(S(=O)(=O)N3CCOCC3)c2)CC1
Cc1csc(NC(=O)CSc2nnc(-c3cccnc3)o2)n1
CC(C)Sc1oc(-c2cccs2)nc1S(=O)(=O)c1ccc(Cl)cc1
O=C1N(Cc2ccccc2)c2ccc(Cl)cc2C1(O)c1c[nH]c2ccccc12 (stereo not drawn)
Cc1c(Cl)cccc1NC(=S)N(Cc1ccccc1)Cc1cccnc1
Cc1ccc(OCCSc2nc(-c3cccs3)nc3cc(=O)[nH]n23)cc1Cl
CCOc1ccc(-n2c(C)nc3c(cnn3-c3ccc(C)cc3)c2=O)cc1
O=C(Cn1ncc2c3ccccc3n(Cc3ccccc3)c2c1=O)NC1CCCCCC1
COc1ccc(Cc2nnc(SCC(=O)c3cccc([N+](=O)[O-])c3)n2C)cc1
CSc1ncc(C(=O)NCc2ccccc2Cl)c(C(F)(F)F)n1
CCCCn1c(CNC(=O)C23CC4CC(CC(C4)C2)C3)nnc1SCC(=O)Nc1ccc(C)cc1
CCOC(=O)C1CCCN(C(=O)c2ccc3c(c2)sc2nc(-c4ccc(CC)cc4)cn23)C1 (stereo not drawn)
O=C(/C=C/c1ccccc1)N1CCN(Cc2cc(=O)n3nc(-c4ccccc4F)sc3n2)CC1
Cc1nc(N)sc1-c1ccccc1
COc1ccc(OC)c(NC(=O)CSC2=Nc3ccccc3C3=NC(CC(=O)NCCc4ccccc4)C(=O)N23)c1 (stereo not drawn)
COc1ccc(Cn2ccnc2SCC(=O)NCc2ccco2)cc1
COc1ccccc1-c1cc(C(F)(F)F)nc(S(=O)(=O)CCCC(=O)Nc2cc(C)ccc2O)n1
O=C(N/N=C\C1CC=CCC1)c1ccc(Br)o1 (stereo not drawn)
Cc1c(Cl)cccc1NC(=O)C1CCCN(C(=O)c2cnn(-c3ccccc3)c2-n2cccc2)C1 (stereo not drawn)
COc1ccc(NC(=O)NC(C)c2c(-n3cccc3)sc(C)c2C)cc1OC (stereo not drawn)
CCCNC(=O)C1CCC(Cn2c(=O)c3sccc3n(Cc3ccccc3F)c2=O)CC1 (stereo not drawn)
CCN(CC)CCN(C)C(c1ccnc2ccccc12)c1nnnn1-c1ccc2c(c1)OCCO2 (stereo not drawn)
Cc1cccc(NS(=O)(=O)c2ccc([N+](=O)[O-])cc2)n1
CCOc1ccc(Nc2c(S(=O)(=O)c3ccccc3)cnc3ccccc23)cc1
O=C(Nc1ccc(C(=O)OCc2cc(=O)n3nc(C4CC4)sc3n2)cc1)c1ccc(F)cc1
NS(=O)(=O)c1ccc(NC(=O)COc2ccc(S(=O)(=O)NC3CCCCC3)cc2)cc1
CCCN(CCC)c1ccc(C(O)c2nnc(-c3ccccc3)o2)cc1 (stereo not drawn)
COc1ccc(-c2nn(CC(=O)Nc3ccccc3F)c3c2cnc2ccc(F)cc23)cc1
CCOC(=O)C1CCCN(CC(=O)Nc2cc(C)c3c(=O)oc4ccccc4c3n2)C1 (stereo not drawn)
O=C(Nc1cc(-c2nc3ncccc3o2)ccc1Cl)c1ccco1
O=C(Nc1ccc2c(c1)OCCO2)C1CCCC1
COC(=O)c1cc2c(N)c(C(=O)c3ccc(Cl)cc3)sc2nc1C(OC)OC
CC(C)(C)C(=O)c1c(N)[nH]c(C(=O)c2ccccc2)c1-c1ccc(F)cc1
CCn1c(CNS(=O)(=O)c2ccc(Cl)cc2)n[nH]c1=S
CCOC(=O)c1ccc(NC(=O)CSc2nc3c([nH]c4ccccc43)c(=O)n2C)cc1
O=C(CSc1ccc(C(F)(F)F)cc1[N+](=O)[O-])NCCOc1ccccc1
O=C(c1ccccc1F)N1CCC(c2nc3c(nnn3Cc3cccc(F)c3)c(=O)[nH]2)CC1
Cc1cccc2nc(-c3ccc(Cl)s3)c(Nc3ccc4c(c3)OCCO4)n12
COc1ccc(CNC(=O)c2cc3c(=O)[nH]c4ccccc4c3s2)cc1
CCOc1ccc(OCC)c(Nc2nc3ccccc3n3nnnc23)c1
COc1ccc(-c2nn(CC(=O)NC3CCCC3)c3c2cnc2ccc(F)cc23)cc1
Cc1ccc(N(CC(=O)NCc2ccc(Cl)cc2)S(=O)(=O)N(C)C)cc1
CCc1cc2c(cc3c(=O)n(CC(=O)NCc4cccc(Cl)c4)nc(CC)n32)s1

Growth rescue (activation), inactive:
CN(C)c1cccc(C(=O)Nc2nc3ccc(S(=O)(=O)NC(C)(C)C)cc3s2)c1 6.18% [at 9.22 µM]
O=C(CCSc1ccccc1)N1CCN(c2ccccc2F)CC1 -9.85% [at 9.22 µM]
Cc1nc2ccccc2nc(=O)c1NNc1ccc([N+](=O)[O-])cc1 12.8% [at 9.22 µM]
